Measurements published in PubChem BioAssay (NCATS).
Results filed as inconclusive are left out. Active and inactive are the calls of the source. Calls follow the shape of the dose curve; as a rule, active = well fitted cell-killing curve with a large enough effect; inconclusive = small, poorly fitted or top-dose-only effect, or effect the other way; inactive = no such curve, though single readings can be large or run the other way. Non-standard residues stand in square brackets, D forms with d. Residues, ends and D or L forms follow the SMILES beside them. *: point of attachment. Sta = CC(C)C[C@H](N)[C@@H](O)CC(=O)O; Isovaleryl = CC(C)CC(=O)*

Test: Quantitative High-Throughput drug screen in 47 multiple myeloma cell lines against the NCATS MIPE library collection: KMS20_JCRB cell viability assay (AID 1918973); also: nearly all actives have a fitted effect of over 45% in size
Settings: CellTiter-Glo ATP, 48 h; series mostly up to 45.8 µM; viability (% of DMSO): at the top concentration
Excerpt: PI: Beverly A. Mock Ph.D.
Laboratory of Cancer Biology and Genetics,
Center for Cancer Research, National Cancer Institute,
National Institute of Health, Bethesda, Maryland
Drug resistance and disease progression are common in multiple myeloma (MM) patients, underscoring the need for new therapeutic combinations. […] We hypothesized that effective combinations would reduce MYC expression and enhance p16 activity. […] These preclinical data identify potentially useful drug combinations for evaluation in drug-resistant MM and reveal potential mechanisms of combined drug sensitivity.
Described herein is the primary MIPE qHTS used to cherrypick compounds. Validated compounds were then further tested for potential synergistic activiy.
[1] Peat TJ, Gaikwad SM, Dubois W, Gyabaah-Kessie N, Zhang S, Gorjifard S, Phyo Z, Andres M, Hughitt VK, Simpson RM, Miller MA, Girvin AT, Taylor A, Williams D, D'Antonio N, Zhang Y, Rajagopalan A, Flietner E, Wilson K, Zhang X, Shinn P, Klumpp-Thomas C, McKnight C, Itkin Z, Chen L, Kazandijian D, Zhang J, Michalowski AM, Simmons JK, Keats J, Thomas CJ, Mock BA. Drug combinations identified by high-throughput screening promote cell cycle transition and upregulate Smad pathways in myeloma. Cancer Lett. 2023 Aug 1;568:216284. doi: 10.1016/j.canlet.2023.216284. Epub 2023 Jun 24. PMID: 37356470; PMCID: PMC10408729.
SEQUENCE No. (e.g., 1, 2, 3, etc.); […] (e.g., Cells, Incubation, Reagent, etc.); VALUE and DESCRIPTION.
1; Cells; 5 uL; white, solid bottom 1536-well Greiner assay plate.
2; Compounds; 23 nL; Kalypsis pin tool (Wako USA) equipped with a 1536-well pin head to transfer to the assay plates.
3; Incubation; 48 hours; 37C incubation.
4; Reagent;5uL; CellTiter Glo (Promega).
5; Detector; 425V; Luminescence; Viewlux PerkinElmer.
NOTES (numbers refer to Sequence numbers above)
1. The cell-based screening methods employed in this study were like those previously published. Briefly, the corresponding myeloma cell lines were screened in 1,536-well plates with 500 cells, 5-uL per well for inhibition of cell viability (assessed by measuring ATP levels with CellTiterGlo).
2. NCATS MIPE 4.0 library of approved and investigational drugs were added using the Kalypsis pin tool. Wells treated with DMSO only for 100% viability and media only wells for 0% viability were used as controls.
3. The assay plates were covered and incubated for 48 hours in a 37C, 5% CO2 incubator with controlled humidity.
4. After 48 hours, CellTilter-GloTM luminescent substrate mix (Promega) reagent was added to the assay plate and plates we incubated for 5 min at room temperature.
5. Signal was measured as median relative luminescence units on a ViewLux (PerkinElmer) multiplate reader.
[1] Heske CM, Davis MI, Baumgart JT, Wilson K, Gormally MV, Chen L, Zhang X, Ceribelli M, Duveau DY, Guha R, Ferrer M, Arnaldez FI, Ji J, Tran HL, Zhang Y, Mendoza A, Helman LJ, Thomas CJ. Matrix Screen Identifies Synergistic Combination of PARP Inhibitors and Nicotinamide Phosphoribosyltransferase (NAMPT) Inhibitors in Ewing Sarcoma. Clin Cancer Res. 2017 Dec 1;23(23):7301-7311. doi: 10.1158/1078-0432.CCR-17-1121. Epub 2017 Sep 12. PMID: 28899971; PMCID: PMC6636827.
Potency is read from the fitted curve at half-maximal effect.

| SMILES | Potency | viability (% of DMSO) |
| --- | --- | --- |
| Nc1ncn([C@H]2C[C@H](O)[C@@H](CO)O2)c(=O)n1 | 0.132 µM (active) |  |
| CCOC(=O)c1c(C)n(C)c2ccc(O)cc12 |  | 101% (inactive) |
| CC(=O)O[C@H]1C(=O)[C@@]2(C)C([C@H](OC(=O)c3ccccc3)[C@]3(O)C[C@H](OC(=O)[C@H](O)[C@@H](NC(=O)c4ccccc4)c4ccccc4)C(C)=C1C3(C)C)[C@]1(OC(C)=O)CO[C@@H]1C[C@@H]2O (stereo not given in full) |  | 52.9% (inactive) |
| Cc1cccc(CN2CCN(C(c3ccccc3)c3ccc(Cl)cc3)CC2)c1 (stereo not given) | 6.62 µM (active) |  |
| CC(C)C[C@H](NC(=O)[C@H](Cc1ccccc1)NC(=O)c1cnccn1)B(O)O | 0.0148 µM (active) |  |
| CN(c1nccc(=O)[nH]1)C1CCN(c2nc3ccccc3n2Cc2ccc(F)cc2)CC1 | 6.62 µM (active) |  |
| NNc1nncc2ccccc12 |  | 89.1% (inactive) |
| CN(C)C(=O)[C@H](O)[C@H](Cc1ccccc1)NC(=O)c1cc2cc(Cl)ccc2[nH]1 | 7.43 µM (active) |  |
| CCN(CC)C(=S)SSC(=S)N(CC)CC | 0.001 µM (active) |  |
| CCN(CC)CCOc1ccc(Cc2ccccc2)cc1 |  | 104% (inactive) |
| COC(=O)C1=C(C)NC(C)=C(C(=O)OC(C)C)C1c1cccc2nonc12 (stereo not given) | 20.9 µM (active) |  |
| COc1c(O)cc2c(c1O)[C@@H]1O[C@H](CO)[C@@H](O)[C@H](O)[C@H]1OC2=O |  | 134% (inactive) |
| CN(C)c1ccc2nc3ccc(=[N+](C)C)cc-3sc2c1 | 2.64 µM (active) |  |
| CCOC(=O)C1=C[C@@H](OC(CC)CC)[C@H](NC(C)=O)[C@@H](N)C1 |  | 144% (inactive) |
| COc1cc(Nc2c(C#N)cnc3cc(OCCCN4CCN(C)CC4)c(OC)cc23)c(Cl)cc1Cl | 1.32 µM (active) |  |
| CC1(C)C(=O)N(CCN2CCC(C(=O)c3ccc(F)cc3)CC2)c2ccccc21 | 4.18 µM (active) |  |
| Cc1cc(C2CCCCC2)n(O)c(=O)c1 | 11.8 µM (active) |  |
| CNC[C@H](O)c1ccc(O)c(O)c1 | 10.8 µM (active) |  |
| Clc1ccc2c(N3CCN(CCCN4CCN(c5ccnc6cc(Cl)ccc56)CC4)CC3)ccnc2c1 |  | 106% [at 23.2 µM] (inactive) |
| Cc1cc2c(s1)Nc1ccccc1N=C2N1CCN(C)CC1 |  | 117% (inactive) |

| SMILES | Potency | viability (% of DMSO) |
| --- | --- | --- |
| Nc1nc(Cl)nc2c1ncn2[C@H]1C[C@H](O)[C@@H](CO)O1 | 1.48 µM (active) |  |
| Cc1ccc(C(=O)c2cc(O)c(O)c([N+](=O)[O-])c2)cc1 | 20.9 µM (active) |  |
| O=P(O)(O)C(O)(Cn1ccnc1)P(=O)(O)O |  | 86.6% [at 23.2 µM] (inactive) |
| COc1cc2c(N3CCN(C(=O)Nc4ccc(OC(C)C)cc4)CC3)ncnc2cc1OCCCN1CCCCC1 | 5.26 µM (active) |  |
| Cc1cc(Cl)ccc1OCCCC(=O)NO | 4.18 µM (active) |  |
| CCOc1cc(CC(=O)N[C@@H](CC(C)C)c2ccccc2N2CCCCC2)ccc1C(=O)O | 0.59 µM (active) |  |
| O=C(O)c1cccc(-c2noc(-c3ccccc3F)n2)c1 |  | 121% (inactive) |
| Oc1ccc2ccccc2c1SSc1c(O)ccc2ccccc12 | 9.35 µM (active) |  |
| Cc1cc(O)c2c(c1)C(=O)c1cc(O)cc(O)c1C2=O |  | 128% (inactive) |
| Cc1nc2n(c(=O)c1CCN1CCC(c3noc4cc(F)ccc34)CC1)CCCC2 |  | 117% (inactive) |
| CC(C)CC(=O)N[C@H](C(=O)N[C@H](C(=O)N[C@@H](CC(C)C)[C@@H](O)CC(=O)N[C@@H](C)C(=O)N[C@@H](CC(C)C)[C@@H](O)CC(=O)O)C(C)C)C(C)C (Isovaleryl-VV[Sta]A[Sta]-OH) |  | 82.7% (inactive) |
| O=c1ccc2ccc(O)c(O)c2o1 | 16.6 µM (active) |  |
| Nc1nc(N)c(N=O)c(OCC2CCCCC2)n1 | 4.69 µM (active) |  |
| CCCCC(CC)COC(=O)C(C#N)=C(c1ccccc1)c1ccccc1 (stereo not given) |  | 106% (inactive) |
| O=C(NOCC1CC1)c1ccc(F)c(F)c1Nc1ccc(I)cc1Cl | 0.59 µM (active) |  |
| COC(=O)C1=C(C)NC(C)=C(C(=O)OCCCN2CCC(c3ccccc3)(c3ccccc3)CC2)C1c1cccc([N+](=O)[O-])c1 (stereo not given) |  | 154% (inactive) |
| O=C(CS(=O)Cc1ccco1)NCC=CCOc1cc(CN2CCCCC2)ccn1 (stereo not given) |  | 106% (inactive) |
| Cc1cc(=O)c2c(O)c3c(O)cc(=O)c4c3c3c(cc(O)c1c23)C(C)(C)C=4O | 0.0187 µM (active) |  |
| NCCCCNCCCN | 18.7 µM (active) |  |
| O=C(NCC1CCCCN1)c1cc(OCC(F)(F)F)ccc1OCC(F)(F)F (stereo not given) | 7.43 µM (active) |  |
